# About 60 (4%) of roughly 1,400 compounds were called active. About 7% were inconclusive and are not listed. Not all results are given here. Unmarked numbers belong to inactive results. The call rests on the fitted dose curve; in most records, active means well fitted inhibition curve with a large enough effect; inconclusive means small, poorly fitted or top-dose-only effect; inactive means flat fitted curve, though single readings scatter.
# Molecular target: Luciferin 4-monooxygenase (Photinus pyralis) (UniProt P08659)
# Assay: Nrf2 qHTS screen for inhibitors: Purified Fluc Biochemical Counterscreen for Hit Validation; further: nearly all actives have a fitted effect of over 65% in size
# Conditions: purified firefly luciferase, luminescence inhibition; series mostly up to 57.5 µM; activity change, negative = inhibition: at the top concentration
# Excerpt: Nrf2 is a transcription factor that maintains cellular redox homoestasis and protects cells from xenobiotics. Nrf2 binds to the antioxidant response element (ARE) to induce gene expression of a broad spectrum of genes that encode for antioxidants. […] Finding a small molecule that act as an inhibitor of Nrf2 function would represent a novel therapeutic target that could lead to improvement in survival of patients undergoing chemo- and/or radio- therapy.
# A biochemical assay in 1536 well format was developed and utilized to remove compounds that inhibit the luciferase reporter (Fluc) rather than the Nrf2 enzyme. Inhibition of this assay = false positive inhibition of Nrf2.
# NIH Chemical Genomics Center [NCGC]
# NIH Molecular Libraries Probe Centers Network [MLPCN]
# Assay Submitter (PI): Shyam Biswal, Johns Hopkins University
# [1] Shibata T., et al., Genetic alteration of Keap1 confers constitutive Nrf2 activation and resistance to chemotherapy in gallbladder cancer. Gastroenterology, 2008.
# [2] Sjoblom T., et al., The consensus coding sequences of human breast and colorectal cancers. Science, 2006.
# Three microliter of substrate solution containing 50mM Tris acetate, 13.3 mM Mg-acetate, 0.01mM ATP, 0.01% Tween, 0.05% BSA and 0.01mM D-Luciferin (Sigma, #L9504) was dispensed into 1536 well white solid bottom assay plate (Greiner Bio, #789173-F). Twenty-three nanoliter of compounds dissolved in DMSO at different concentrations was added to the plate using a Kalypsys 1536-pin tool. Then 1 uL of firefly luciferase reagent containing 50mM Tris-acetate and 0.04uM P. pyralis luciferase (Sigma, #L9506) was added. The final DMSO concentration was maintained at 0.56%. Luminescence signal was acquired using the PerkinElmer Viewlux plate reader after incubation at room temperature for 10 minutes.
# On the % scale 0 is the no-effect control and ±100 the full control effect; potency means the concentration at half of the fitted maximal effect.
# Luciferin 4-monooxygenase (Photinus pyralis), sequence (P08659 whole entry, looked up): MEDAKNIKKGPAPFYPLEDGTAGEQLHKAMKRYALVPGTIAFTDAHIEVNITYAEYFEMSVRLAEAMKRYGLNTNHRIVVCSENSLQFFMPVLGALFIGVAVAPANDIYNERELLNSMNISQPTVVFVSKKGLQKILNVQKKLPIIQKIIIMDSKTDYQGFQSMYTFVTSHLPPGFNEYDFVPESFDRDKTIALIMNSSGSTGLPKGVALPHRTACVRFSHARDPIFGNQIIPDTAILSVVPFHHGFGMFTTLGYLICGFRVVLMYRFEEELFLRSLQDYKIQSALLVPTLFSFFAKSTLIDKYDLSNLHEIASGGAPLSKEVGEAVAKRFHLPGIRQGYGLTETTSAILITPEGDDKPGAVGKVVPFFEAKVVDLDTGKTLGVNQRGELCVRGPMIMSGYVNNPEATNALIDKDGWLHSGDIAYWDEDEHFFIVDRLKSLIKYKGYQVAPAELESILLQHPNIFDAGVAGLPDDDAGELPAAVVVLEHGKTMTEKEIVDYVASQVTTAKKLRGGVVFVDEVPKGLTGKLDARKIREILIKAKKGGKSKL
Compound,"activity change, negative = inhibition",Potency
Cc1csc[n+]1CCC1CCCCC1,-0.381%,
O=C(OCCOc1ccccc1Cl)c1cc(S(=O)(=O)N2CCCCC2)ccc1N1CCOCC1,2.03%,
CC[C@H]1CN2CCc3cc(OC)c(OC)cc3[C@@H]2C[C@@H]1C[C@H]1NCCc2cc(OC)c(OC)cc21,0.375%,
Cc1ccc(S(=O)(=O)N2C[C@@H]3CCCC[C@@H]3[C@@H](C)[C@H]2c2cn(Cc3ccccc3)c3ccc(F)cc23)cc1,2%,
N#CC(C#N)=CN=c1ccn(Cc2ccc(Cl)cc2Cl)cc1,-2.69%,
Cc1ccc(NS(=O)(=O)c2cccs2)cc1S(=O)(=O)N1CCCCCC1,-0.678%,
COCCn1c(SCC(=O)Nc2ccccc2F)nc2c(c1=O)SCC2,-0.508%,
CN(C)c1ccc(/C=C/c2sc3ccccc3[n+]2CCCCBr)cc1,2.47%,
O=C(Nc1ccc(Br)cn1)C1CCN(S(=O)(=O)c2cccs2)CC1,1.61%,
CC1CCN(S(=O)(=O)c2ccc(NC(=O)C3CC(=O)N(c4ccccc4)C3)cc2)CC1 (stereo not given),-0.62%,
CC1(C)O[C@@H]2CC3C4C[C@H](F)C5=CC(=O)C=CC5(C)C4C(O)CC3(C)[C@]2(C(=O)CO)O1 (stereo not given in full),-1.87%,
Cc1cc(C(=O)NC2CCCc3c2cnn3-c2cccc(C)c2C)c(C)o1 (stereo not given),-15.8%,
O=C(CSc1nnc2c(n1)[nH]c1ccccc12)NC1CCCCC1,-1.71%,
COc1ccc(CCNC(=O)c2ccc(CS(=O)(=O)c3ccc(Br)cc3)o2)cc1OC,-8.22%,
Cc1nc(N2CCOCC2)c2c(C)c(C(=O)Nc3ccc(C(F)(F)F)cc3)sc2n1,-11.7%,
CCCOc1ccc(C(=O)Nc2ccc3oc(-c4cccc(Cl)c4Cl)nc3c2)cc1,0.869%,
CC(=NNC(=S)N1CCCCCC1)c1ccccn1,,12 µM (active)
O/N=C(\C[n+]1ccccc1)c1ccc(Br)cc1,-0.184%,
CCNS(=O)(=O)c1ccc(CCC(=O)N2CCN(c3cc(Cl)ccc3C)CC2)cc1,2.95%,
COc1ccc(CC(=O)Nc2nc(-c3ccc(F)c(F)c3)cs2)cc1OC,-1.67%,

Compound,"activity change, negative = inhibition",Potency
COc1ccc(OC)c(Cc2cnc3nc(N)nc(N)c3c2C)c1,-2.63%,
Cc1oc2c(F)c(F)c(F)c(F)c2c1S(=O)(=O)Nc1cccc(C(F)(F)F)c1,-1.25%,
COc1cccc(-c2nnc(NC(=O)c3ccc(S(=O)(=O)N(CC(C)C)CC(C)C)cc3)o2)c1,-0.563%,
C[n+]1ccc(/C=C/c2c[nH]c3ccccc23)cc1,2.78%,
COc1ccc(N2CCN(C(=O)CSCc3nc(-c4ccccc4Cl)oc3C)CC2)cc1,0.323%,
COc1cccc(-c2nc(CS(=O)(=O)CC(=O)N3CCN(c4cc(C)ccc4C)CC3)c(C)o2)c1,-16.5%,
O=C(CN1C(=O)c2ccccc2S1(=O)=O)N1CCc2ccccc21,,4.26 µM (active)
CNC(=O)c1cccc2nc3ccccc3nc12,1.57%,
CC(=O)N1CCCc2cc(S(=O)(=O)N3CCCC(C(=O)N4CCN(c5cccc(Cl)c5)CC4)C3)ccc21 (stereo not given),-0.273%,
Cc1cc(C)c(-c2csc(NC(=O)CCCc3nc4ccccc4c(=O)[nH]3)n2)c(C)c1,1.65%,
Cc1ccc(S(=O)(=O)N2CCN(c3ncnc4ccccc34)CC2)cc1,,inactive
CCCN(c1ccc(C(C)C)cc1)S(=O)(=O)c1c(C)[nH]c(=O)[nH]c1=O,-1.53%,
COc1ccc(C(=O)C[n+]2ccc(N)c(C)c2C)cc1,-0.956%,
CC(=O)OC(C)C[N+](C)(C)C (stereo not given),-2.04%,
CC(=O)N1c2ccc(S(=O)(=O)N3CCCC(C(=O)Nc4cccc(Cl)c4)C3)cc2CC1C (stereo not given),2.21%,
CCCOc1ccc(Cc2c(Cl)nc(SC)nc2NC)cc1,-1.64%,
OCCCNc1nccc(-c2cc(Nc3cccc(Cl)c3)ncn2)n1,-22.4%,
Cn1nccc1C(=O)NC1CCCc2c1cnn2-c1ccc(F)cc1F (stereo not given),2.08%,
O=c1[nH]c(SCc2cccc(F)c2)nc2ccccc12,-12.6%,
CC1(C)CC(N2CCN(C(c3ccccc3)c3ccccc3)CC2)=CC(=[N+]2CCCCC2)C1,-16%,

Compound,"activity change, negative = inhibition",Potency
O=C(CCC(=O)N1CCN(S(=O)(=O)c2ccc(Cl)cc2)CC1)NCc1cccc(C(F)(F)F)c1,2.67%,
Cc1ccc(NC(=O)C2CC(=O)N(c3ccc4c(c3)OCCO4)C2)cc1S(=O)(=O)N1CCCCCC1 (stereo not given),-12.3%,
CCOC(=O)c1cnc(-n2nc(C)cc2C)nc1NNc1cc(C)nc(-c2ccccc2)n1,4.06%,
CC(=O)Nc1ccc(Nc2c3ccccc3nc3ccccc23)cc1,-10.2%,
O=C(CC(O)(C(F)(F)F)C(F)(F)F)Nc1ccc(Cl)c(Cl)c1,1.69%,
CCOc1ccc(S(=O)(=O)N2CCCCC2)cc1NC(=O)CN1CCCC1c1cccs1 (stereo not given),-0.627%,
Cc1cccc(N2CCN(C(=O)CCS(=O)(=O)c3ccc4c(c3)NC(=O)C(C)S4)CC2)c1C (stereo not given),2.31%,
C=CCC1(CC=C)CCCN1C(=O)c1cc(COc2ccc(-n3cncn3)cc2)on1,0.848%,
O=C1C=C(c2ccnc3cc(Cl)ccc23)C[C@@H](c2ccc3c(c2)OCO3)C1,-0.462%,
Cc1c(Cl)cccc1NC(=O)Cn1cc(C(=O)c2cccs2)c2ccccc21,-11.4%,
O=C(Nc1ccncc1)c1c(F)cccc1F,0.655%,
CCCCCCCCn1c2c(c(=N)c3c1CCC3)CCCC2,1.69%,
CC(C)Cn1c(N)c(C(=O)COC(=O)CN2C(=O)C3CC=CCC3C2=O)c(=O)n(C)c1=O (stereo not given),0.523%,
CC(=O)N1c2ccc(S(=O)(=O)N3CCCC(C(=O)NCc4ccc(Cl)cc4)C3)cc2CC1C (stereo not given),-0.0313%,
CC1CCCN(S(=O)(=O)c2ccc(C(=O)Nc3nnc(-c4ccncc4)o3)cc2)C1 (stereo not given),2.31%,
CN(Cc1cccnc1)C(=O)c1cc(COc2ccc3ncccc3c2)on1,-3.7%,
Cc1cc(C)cc(NS(=O)(=O)c2ccc(Oc3ncc(C(F)(F)F)cc3Cl)cc2)c1,1.28%,
CCCCNc1nc2c(c(=O)n(C)c(=O)n2C)n1Cc1cccc(OC)c1,2.33%,
COc1ccc(CCNc2cc(N3CCN(C(=O)c4ccccc4OC)CC3)ccc2[N+](=O)[O-])cc1OC,-10.5%,
CCC(C)N1C(=O)S/C(=C/c2ccc(Sc3nc4ccccc4[nH]3)o2)C1=O (stereo not given),-3.17%,
